# The panel holds about 83,000 compounds, 20% with a hit somewhere; the sample as a whole holds those more often.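 Each cell line was grown in a 96-well plate and treated with one concentration of compound for 48 hours. Values below 10 were considered active.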 Values without a mark were called inactive. The source made the active and inactive calls.
# System: SNB-75 CNS
# Test: NCI-60 one-dose screen, 48 h (100 = growth as untreated, 0 = no growth, -100 = all killed)
# Conditions: 10 µM
# Method: Growth inhibition of the SNB-75 human tumor cell line is measured as a screen for anti-cancer activity. Cells are grown in 96 well plates and exposed to the test compound for 48 hours. Compounds are tested at a single concentration, which is 10^-5 M for most compounds. The reported endpoint is percent growth (GI% or GIPRCNT), where numbers from 0 - 100% represent growth inhibition, and numbers from -100% - 0 represent cell death. For example, a value of 40 represents 60% growth inhibition. A value of 0 means no net growth occurred over the course of the experiment. A value of -40 indicates 40% of cells at the beginning of the experiment died by the end of the experiment. A value of -100 means all cells are dead at the end of the experiment.
# NCI-60 Human Tumor Cell Lines Screen was performed using the standard one-dose NCI protocol, which is described in more detail at https://dtp.cancer.gov/discovery_development/nci-60/default.htm.
# Compounds with GIPRCNT values below 10 were considered active. Activity score was based on GIPRCNT using the following formula: […]
# Score is 0 for GIPRCNT values of 100 or above, 50 for GIPRCNT values of 0, and 100 for GIPRCNT values of -100.
row,SMILES,growth
1,NC(=N\N=C/c1ccc(O)cc1)/C(N)=N\N=C/c1ccc(O)cc1,94.4%
2,O=[N+]([O-])c1ccc(-c2cn(-c3ccccc3)c(-c3ccccc3)n2)cc1,70.7%
3,C=C[C@@H]1C[C@H](O)Cc2cc(F)ccc2N1,87.9%
4,CC(=O)Nc1ccc(S(=O)(=O)n2ccc(-c3ccc4c(c3)CCC(C)(C)O4)n2)cc1,81.4%
5,Nc1nc(-c2ccccc2)c(CCCOc2ccc(NC(=O)CBr)cc2)c(=O)[nH]1,94.3%
6,COc1cc(/C=C/C(=O)c2cccc(-n3cc(-c4cc(OC)c(OC)c(OC)c4)[nH]c3=O)c2)cc(OC)c1OC,44.6%
7,Cc1ccc(S(=O)(=O)n2cc(C(=O)C(=O)N3CCOCC3)c3ccccc32)cc1,104%
8,O=C1Nc2ccc3c(c2/C1=C\c1cc2c(cc1Br)OCO2)OCO3,-37.7% (active)
9,CCOC(=O)NNC(=S)Nc1ccccc1,95.2%
10,COc1ccc(-c2nc3sccn3c2/C=C/C(=O)c2cc(F)cc(F)c2)cc1,42.3%
11,Cn1c(=O)c2[nH]c(C3CC=CCC3)nc2n(C)c1=O (stereo not given),93.9%
12,O=c1[nH]c(-c2ccccc2)nc(CN2CCCCC2)c1O,96.3%
13,O=c1[nH]c(Nc2ccc(S(=O)(=O)O)cc2)nc2nc(Nc3ccc(NC(=S)Nc4ccccc4)cc3)nc(-c3ccc(O)cc3O)c12,96.3%
14,COc1ccc(Nc2nc(N)nc3c2CCN(Cc2ccc(OC)cc2OC)C3=O)cc1,85.7%
15,CC(C)(C)OC(=O)NCCc1ccc(N=C=S)cc1,42.4%
16,CC(C)(C)N1CCC1C(N)=O (stereo not given),89.3%
17,C=C1CCC2C3(C)COC(c4ccc(N(C)C)cc4)OC3CCC2(C)C1C/C=C1/C(=O)OCC1O (stereo not given),73.8%
18,Cc1nn(-c2ccc([N+](=O)[O-])cc2)c2ncnc(NCCc3ccccc3)c12,87.9%
19,O=C(O)Cc1cccc(=O)c(O)c1C(=O)O,107%
20,CCCCCc1cc[n+](CC(=O)c2ccc([N+](=O)[O-])cc2)cc1,89.6%

row,SMILES,growth
1,COc1ccc(-c2c(N)n[nH]c2-c2cc(OC)c3c(c2)OCCO3)cc1,57.4%
2,COc1ccc(S(=O)(=O)n2ccc(-c3ccc4c(c3)CCC(C)(C)O4)n2)cc1OC,84.6%
3,COc1ccc2c(c1)[nH]c(=O)c1c3cccc(F)c3cn21,76.2%
4,CC(C)NCCCNC1=C(Cl)C(=O)c2ccccc2C1=O,79.4%
5,COc1ccc(C(=O)NC(=O)Nc2cc3c(cc2F)/C(=C/c2[nH]c(C)c(CCC(=O)O)c2C)C(=O)N3)c(F)c1,9.65% (active)
6,CC1CCC(C)N(C)C1 (stereo not given),89.7%
7,Cc1cc(C(C)(C)C)ccc1S,91.4%
8,CN(C)c1ncnc2c1ccn2C1OC(CO)C(O)C1O (stereo not given),27%
9,C=C[C@@H]1C[C@@H]2Cc3c(C)cc(C)cc3N1O2,95.4%
10,COc1ccc(-c2cnnn2-c2nonc2-n2cccc2)cc1OC,51.3%
11,O=C(/C=C/c1cc(-c2ccc3c(c2)OCO3)n[nH]1)c1ccc2c(c1)OCO2,101%
12,c1ccc(-c2nnc(-c3ccccn3)s2)nc1,70.4%
13,COc1ccc2c(c1)[nH]c(=O)c1c3cc(C)c(C)cc3cn21,84.8%
14,NC(N)=Nc1nc2ccccc2o1,111%
15,C=C(C)[C@@H]1CC[C@]2(C(=O)N3CCNCC3)CC[C@]3(C)[C@H](CC[C@@H]4[C@@]5(C)C/C(=C/c6ccncc6)C(=O)C(C)(C)[C@@H]5CC[C@]43C)[C@@H]12,96.4%
16,Nc1ncnc2c1c(-c1ccc(Oc3ccccc3)cc1)nn2C[C@@H]1SSC[C@@H]1O,5.33% (active)
17,CC(C)OC(=O)N1CCOCC1,86%
18,Fc1ccccc1-c1nc(-c2nc3cc(Cl)c(Cl)cc3[nH]2)c2ccccn12,38.1%
19,COc1ccc(/C=C(\C#N)c2cc(OC)c3c(c2)OCO3)cc1,39.8%
20,CCOC(=O)c1ccc2c(c1)c1c(C)c3cccnc3c(C)c1n2C,68%

# From PubChem BioAssay (NCI)
